# HCMV inh = qHTS Assay for inhibitors of the human cytomegalovirus (HCMV). HFF cells, HCMV-luciferase reporter, 72 h; active compounds read low. hit rate 4.5% among 410,000. activity change, negative = inhibition, % at 57.5 µM; in the data active = activity change below about -60%; inconclusive = no clear call, values can overlap the other calls; inactive = above about -39%; also: % is scaled to controls: 0 for no effect and ±100 for the full control effect
#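 Steps: HFFs plated, 16 h 37C; compounds added; HCMV-luciferase added to MOI 1 PFU/cell; 72 h 37C; OneGlo reagent, 5 min room temperature; luminescence read, normalized to controls.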
# CHX counter = Cycloheximide Counterscreen for Small Molecule Inhibitors of Shiga Toxin; cell reporter, cycloheximide protein synthesis inhibition counterscreen; max response, %; hit rate 12% among 300,000; AID 2314, 2010; in the data active = max response mostly above about 13%, no sharp cut-off; inactive = mostly below about 14%; also: read at 38.3 µM for the half of the compounds with a filed dose; 0% is about no effect
# Shiga toxin inh = A qHTS for Small Molecule Inhibitors of Shiga Toxin. Vero cells, Shiga toxin protein synthesis inhibition reporter. inhibition, % at 38.7 µM. hit rate 9.2% among 290,000. AID 2315, 2010; in the data active = inhibition mostly above about 28%, no sharp cut-off; inactive = mostly below about 43%; also: 0% is about no effect
# Pf growth 96h = Primary qHTS for delayed death inhibitors of the malarial parasite plastid, 96 hour incubation; Potency, µM (highest dose often 28.7 µM), for inactives: at the highest dose activity change, negative = inhibition, hits mostly inhibitors; P. falciparum luciferase reporter growth, 96 h; hit rate 6.9% among 320,000; AID 504834, 2011; also: potency is read from the fitted curve at half-maximal effect; % is scaled to controls: 0 for no effect and ±100 for the full control effect
#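 Infected RBCs, 2% Hct / 0.05% parasitemia final; luciferase-reporter P. falciparum; cpd 96 h, 37 C, 5% CO2; luciferase detection reagent; luminescence.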
# Pf growth 48h = Primary qHTS for delayed death inhibitors of the malarial parasite plastid, 48 hour incubation. P. falciparum luciferase growth in erythrocytes, 48 h. AID 504832, 2011. Potency, µM (doses to about 28.7 µM), for the others: top-dose activity change, negative = inhibition, actives largely listed as inhibitors. hit rate 5.9% among 310,000; also: potency is read from the fitted curve at half-maximal effect; % is scaled to controls: 0 for no effect and ±100 for the full control effect
#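 Parasite viability was followed by luminescence of a genomically integrated firefly luciferase. Cultures held 0.1% parasitemia at 2% hematocrit (final), incubated under 5% CO2 at 37 C.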
# * hit, by the source's call; i = inactive; ? = inconclusive; / = not tested or not shown; + = active, no number; [ ] = another dose, or the depositor's remark. In the library only some 20% were active in any assay of this set; here they are far more common. Unless noted, calls follow the shape of the dose curve; as a rule, active = well fitted inhibition curve with a large enough effect; inconclusive = small, poorly fitted or top-dose-only effect, or another doubt; inactive = no such curve, though single readings can be large or run the other way.
SMILES,HCMV inh,CHX counter,Shiga toxin inh,Pf growth 96h,Pf growth 48h
COc1ccccc1OCC(=O)NCC1CCCN(C(=O)c2cccc(C)c2)C1 (centres undefined),-3,/,/,/,/
Cc1ccc(C(=O)C(C)OC(=O)CN2C(=O)NC3(CCCC3)C2=O)cc1C (centres undefined),-8,/,/,11%,-20%
Cc1ccc(O)c(-c2cc(C(F)(F)F)[nH]n2)c1,-40,-1,-3,15µM*,?
CC1CC(C)CN(S(=O)(=O)c2cccc(C(=O)N3CCN(c4ccc(F)cc4)CC3)c2)C1 (centres undefined),29,/,/,?,12µM*
O=C1CCc2cc(NS(=O)(=O)c3ccc([N+](=O)[O-])cc3)cc3c2N1CC3,-13,/,/,0%,-15%
Fc1ccccc1CNc1ccc(Cl)c(Cl)c1,-32,19,59,44%,-10%
Cc1cc2n(n1)SC(Nc1ccc(F)c(Cl)c1)N2 (centres undefined),-25,32*,+,9%,34%
Cc1ccc(S(=O)(=O)N(C)C)cc1NC(=O)C1CCCN(C(=O)c2ccc(Cl)cc2)C1 (centres undefined),?,/,/,4.7µM*,7.4µM*
COc1cc(OC)c(OC)cc1/C=C(\C#N)C(=O)NCc1cccs1,-20,1,10,0%,-1%
CCOc1ccc2nc(N3CCCCCC3)sc2c1,110,57*,102*,?,211%
COc1ccc(CNC(=O)CCCN2C(=O)CSc3c2c(C)nn3-c2ccccc2)c(OC)c1,6,/,/,/,/
CCn1cc(C(=O)O)c(=O)c2cnc(N3CCN(C(=S)Nc4ccccc4)CC3)nc21,-37,-2,11,?,0.12µM*
CCOC(=O)c1ccc(Oc2c(C)oc3cc(OS(C)(=O)=O)ccc3c2=O)cc1,-77*,-1,14,-21%,14%
Cc1c(NC(=O)NCCN2C(=O)C3C4C=CC(C4)C3C2=O)c(=O)n(-c2ccccc2)n1C (centres undefined),-29,-2,-14,15µM*,/
Cc1ccc(C(=O)N(CCN2CCCCC2)CC2CCCN(C3CCCC3)C2)s1 (centres undefined),-8,33*,72*,0%,?
CCCCNC(=O)c1ccc(N2CCOCC2)c(NS(=O)(=O)c2ccc(OC)cc2)c1,35,-4,9,49%,7.4µM*
CCOC(=O)c1cnc(-c2ccccc2)nc1N1CCOCC1,-8,-2,-5,27%,?
COc1ccc(N(CC(=O)Nc2ccc(C)c(F)c2)S(=O)(=O)c2c(C)noc2C)cc1,50,-2,-3,?,13µM*
Cc1ccc(N(CCC(=O)N2CCOCC2)S(=O)(=O)c2ccccc2)cc1,-6,/,/,-3%,-14%
CCOC(=O)c1c(C)[nH]c(C(=O)COC(=O)/C=C/c2ccc(O)c(OC)c2)c1C,?,2,13,4%,?
CNC(=O)CCc1[nH]c2ccccc2c1Sc1ccccc1,19,-3,14,5.2µM*,?
CN(C)CC(=O)N1CC(=O)N2[C@H](CO)[C@@H](c3ccc(Br)cc3)[C@H]2C1,-8,/,/,/,/
COc1ccc(Cl)cc1S(=O)(=O)N1CCC(C(=O)NC2CCCC2)CC1,-12,-4,8,9%,0%
O=C(COC(=O)C1=NN(c2ccccc2)C(=O)CC1)Nc1ccc([N+](=O)[O-])cc1C(F)(F)F,4,/,/,-1%,8%
COc1ccc(N2CSC3=C(C#N)C(c4ccc(OC)c(OC)c4)CC(=O)N3C2)c(OC)c1 (centres undefined),-2,-3,-11,20%,/
SMILES,HCMV inh,CHX counter,Shiga toxin inh,Pf growth 96h,Pf growth 48h
CO/N=C\CC(=O)Nc1ccc(Oc2ccccc2)cc1,-70*,16,-1,-3%,14%
COc1ccc(CC(=O)N[C@@H]2c3ccccc3CC[C@@H]2OCc2ccccc2)cc1,-23,/,/,/,/
Cc1ccc(NC(=O)Cc2ccc(F)cc2)cc1,-21,21*,13,/,59%
Cc1ccn2c(C(=O)CSc3ccccc3Cl)c(C)nc2c1,-21,-1,11,?,3.7µM*
COc1cccc(Oc2cn[nH]c2-c2ccc(O)cc2O)c1,-16,-1,-4,19%,5.2µM*
COc1ccc(C(=O)N2CCN(C3CCC(c4ccccc4)CC3)CC2)cc1OC (centres undefined),18,-3,-9,9.3µM*,?
Cc1cc(NC(=O)CSc2nnc(-c3ccc(O)cc3)o2)no1,-23,+,52*,?,6.6µM*
CCn1c(SCC(=O)c2ccccc2)nnc1-c1cccc(Cl)c1,-18,/,/,/,/
O=C(O)C(Cc1ccc(F)cc1)c1ccccc1 (centres undefined),-18,-2,-1,3.3µM*,47%
Cc1ccc(CNc2ccc(-c3nc(-c4ccco4)no3)cc2[N+](=O)[O-])cc1,10,/,/,/,/
CC1=C(C)CC2(SC1)C(=O)N(c1ccccc1)N=C2N (centres undefined),55,23*,48*,8%,40%
CCn1ncc(Br)c1C(=O)Nc1nccs1,20,-3,15,/,-15%
O=C(CN1CCN(S(=O)(=O)c2ccc(Br)cc2)CC1)Nc1ccc2c(c1)OCCO2,114,-2,-14,?,?
Cc1csc(NC(=O)c2nc3nc(C)cc(C)n3n2)n1,41,48*,49,24%,103%
COc1ccc(Cn2ccc3nc(C)c(C(=O)N4CCN(c5cccc(OC)c5)CC4)cc3c2=O)cc1,-10,/,/,/,/
Cc1ccccc1N1CC(c2nnc(NC(=O)c3ccco3)s2)CC1=O (centres undefined),7,/,/,/,/
CCn1c(SCC(=O)Nc2cccc(C)c2)nc2c(c1=O)SC(C)C2 (centres undefined),17,2,15,13µM*,?
Cc1nnc(SCC(=O)N(C(C)C)C(C)C)[nH]c1=O,-36,-1,-3,-9%,?
CCC(C)(C)NC(=O)C(c1cccc(OC)c1OC)N(C(=O)CCC(=O)Nc1cc(C)on1)C(C)C (centres undefined),-79*,-7,27,?,-19%
C=CCn1c(SCC(C)=O)nc2scc(-c3ccc(C)o3)c2c1=O,34,20*,19*,14%,143%
Fc1ccc(N=C2NN=C(c3cc(F)ccc3F)CS2)cc1,-34,54*,69*,?,0%
O=C(CN(C(=O)CCC(=O)Nc1ccccn1)c1ccc(F)cc1)NCc1ccc(F)cc1,21,-1,-2,?,-21%
O=C(NNC(=S)NC(=O)c1cccnc1)c1ccccc1,33,12,23,?,?
Cc1cc(C(=O)Nc2ccccc2Cc2ccccc2)no1,25,5,-6,172%,-10%

# Screening results (PubChem)
